# Laboratory results from PubChem BioAssay (EPA / NIEHS).
# The source made the active and inactive calls. The calls were made as follows: active = hit-call score of the fitted dose curve at least 0.9, where 1 is the maximum; inactive = score below 0.9.
# Assays:
# Conditions in all cases: mRNA level, 48 h; actives raise or lower the signal
# [1] = read-out: Tumor necrosis factor receptor superfamily member 6 (Homo sapiens) (UniProt P25445); assay: LTEA_HepaRG_FAS: Life Technologies and Expression Analysis (LTEA) Assay for Fas cell surface death receptor (FAS) using HepaRG (AID 2283447)
# Summary of the method: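 FAS transcript level was measured by TaqMan qRT-PCR against three housekeeping genes after 48 h chemical exposure. Cells were HepaRG, 0.5% DMSO vehicle, with a top concentration of 100 uM and half-log dilutions over eight points, in duplicate.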
# [2] = read-out: Fatty acid synthase (Homo sapiens) (UniProt P49327); assay: LTEA_HepaRG_FASN: Life Technologies and Expression Analysis (LTEA) Assay for Fatty Acid Synthase (FASN) using HepaRG (AID 2283448)
# Summary of the method: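 FASN transcript measured by TaqMan qRT-PCR, normalised to three housekeeping genes, after 48 h chemical exposure of HepaRG cells. Eight-point half-log series from 100 uM in 0.5% DMSO, duplicates; gain or loss fitted against vehicle.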
# [3] = read-out: Cyclin D2 (CCND2), CCND2 (gene 894); assay: LTEA_HepaRG_CCND2: Life Technologies and Expression Analysis (LTEA) Assay for Cyclin D2 (CCND2) using HepaRG (AID 2283449)
# Summary of the method: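 CCND2 transcript levels, quantified by qRT-PCR and normalised to three housekeeping genes, were fitted bidirectionally against 0.5% DMSO. HepaRG cultures were dosed 48 h in duplicate with an 8-point half-log series up to 100 uM.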
# [4] = read-out: Cyclin Dependent Kinase Inhibitor 1A (CDKN1A), CDKN1A (gene 1026); assay: LTEA_HepaRG_CDKN1A: Life Technologies and Expression Analysis (LTEA) Assay for Cyclin Dependent Kinase Inhibitor 1A (CDKN1A) using HepaRG (AID 2283450)
# Summary of the method: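 Differentiated HepaRG cells in serum-free induction medium, exposed 48 h in duplicate to eight half-log concentrations up to 100 uM in 0.5% DMSO. mRNA measured by TaqMan qRT-PCR, normalized to ACTB, GAPDH, POLR2A; bidirectional fit versus DMSO.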
# [5] = read-out: Cyclin D1 (CCND1), CCND1 (gene 595); assay: LTEA_HepaRG_CCND1: Life Technologies and Expression Analysis (LTEA) Assay for Cyclin D1 (CCND1) using HepaRG (AID 2283451);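 as to AC50: TaqMan qRT-PCR transcript level normalised to ACTB GAPDH and POLR2A housekeeping genes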
# Summary of the method: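 Differentiated HepaRG cells exposed 48 h in serum-free induction medium to eight half-log concentrations from 100 uM top, 0.5% DMSO, duplicates. CCND1 mRNA measured by Fluidigm TaqMan qRT-PCR, normalised to ACTB, GAPDH, POLR2A; bidirectional fit.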
# [6] = read-out: catalase (CAT), CAT (gene 847); assay: LTEA_HepaRG_CAT: Life Technologies and Expression Analysis (LTEA) Assay for catalase (CAT) using HepaRG (AID 2283452)
# Summary of the method: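 Expression of CAT was quantified by TaqMan qRT-PCR with ACTB/GAPDH/POLR2A normalization after 48 h chemical exposure of HepaRG. Eight-point half-log series, top 100 uM, in 0.5% DMSO; gain or loss fitted against vehicle.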
# [7] = read-out: flavin-containing dimethylaniline monooxygenases 3 (FMO3), FMO3 (gene 2328); assay: LTEA_HepaRG_FMO3: Life Technologies and Expression Analysis (LTEA) Assay for flavin-containing dimethylaniline monooxygenases 3 (FMO3) using HepaRG (AID 2283453)
# Summary of the method: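 FMO3 transcript quantified by TaqMan qRT-PCR against three housekeeping genes after 48 h chemical exposure of HepaRG cells. Eight-point half-log series, top 100 uM, 0.5% DMSO vehicle; phenobarbital 1mM induction control; up- or down-regulation fitted.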
# [8] = read-out: Cytochrome P450 (CYP1A1), CYP1A1 (gene 1543); assay: LTEA_HepaRG_CYP1A1: Life Technologies and Expression Analysis (LTEA) Assay for Cytochrome P450 (CYP1A1) using HepaRG (AID 2283454)
# Summary of the method: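 Differentiated human HepaRG cells, after 48 h plating, exposed in duplicate for 48 h in serum-free induction medium to 8 half-log concentrations up to 100 uM in 0.5% DMSO. CYP1A1 mRNA by qRT-PCR, normalized to ACTB/GAPDH/POLR2A; bidirectional fit versus DMSO.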
# [9] = read-out: CFLAR gene, CFLAR (gene 8837); assay: LTEA_HepaRG_CFLAR: Life Technologies and Expression Analysis (LTEA) Assay for CFLAR gene using HepaRG (AID 2283455)
# Summary of the method: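 Transcript level by qRT-PCR (normalized to ACTB, GAPDH and POLR2A) after 48 h chemical exposure of HepaRG cells, top concentration 100 uM with half-log steps, 0.5% DMSO vehicle, duplicates; fitted bidirectionally against DMSO baseline.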
# [10] = read-out: Forkhead box O1 (FOXO1), FOXO1 (gene 2308); assay: LTEA_HepaRG_FOXO1: Life Technologies and Expression Analysis (LTEA) Assay for Forkhead box O1 (FOXO1) using HepaRG (AID 2283456)
# Summary of the method: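 FOXO1 transcript quantified by qRT-PCR after 48 h chemical exposure (top 100 uM, half-log steps, 0.5% DMSO) of HepaRG cells, housekeeping-normalized (ACTB/GAPDH/POLR2A). Changes fitted in both directions relative to vehicle.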
# [11] = read-out: growth arrest and DNA damage 45 (GADD45A), GADD45A (gene 1647); assay: LTEA_HepaRG_GADD45A: Life Technologies and Expression Analysis (LTEA) Assay for growth arrest and DNA damage 45 (GADD45A) using HepaRG (AID 2283458)
# Summary of the method: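 GADD45A expression was measured by TaqMan qRT-PCR against three housekeeping genes (ACTB, GAPDH, POLR2A) after 48 h treatment of HepaRG cells. Eight-point half-log series up to 100 uM in 0.5% DMSO, run in duplicate.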
# [12] = read-out: ABC Transporter (ABCB1), ABCB1 (gene 5243); assay: LTEA_HepaRG_ABCB1: Life Technologies and Expression Analysis (LTEA) Assay for ABC Transporter (ABCB1) using HepaRG (AID 2283460)
# Summary of the method: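 ABCB1 transcript level measured by TaqMan qRT-PCR against three housekeeping genes after 48 h chemical exposure of differentiated HepaRG cells. Top concentration 100 uM, half-log steps, eight points, 0.5% DMSO vehicle; bidirectional fit relative to DMSO.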
# [13] = read-out: growth arrest and DNA damage 45 (GADD45B), GADD45B (gene 4616); assay: LTEA_HepaRG_GADD45B: Life Technologies and Expression Analysis (LTEA) Assay for growth arrest and DNA damage 45 (GADD45B) using HepaRG (AID 2283461)
# Summary of the method: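 Differentiated human HepaRG cells in serum-free induction medium exposed 48 h in duplicate to eight concentrations, top 100 uM, half-log steps, 0.5% DMSO. GADD45B mRNA by TaqMan qRT-PCR, normalized to ACTB, GAPDH, POLR2A; bidirectional fit versus DMSO.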
# [14] = read-out: ABC Transporter (ABCC3), ABCC3 (gene 8714); assay: LTEA_HepaRG_ABCC3: Life Technologies and Expression Analysis (LTEA) Assay for ABC Transporter (ABCC3) using HepaRG (AID 2283462)
# Summary of the method: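 Differentiated human HepaRG cells exposed 48 h in serum-free induction medium, 0.5% DMSO vehicle, 8-point half-log series to 100 uM in duplicate. ABCC3 mRNA by qRT-PCR, normalised to ACTB, GAPDH, POLR2A; bidirectional fit vs DMSO.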
# [15] = read-out: ABC Transporter (ABCB11), ABCB11 (gene 8647); assay: LTEA_HepaRG_ABCB11: Life Technologies and Expression Analysis (LTEA) Assay for ABC Transporter (ABCB11) using HepaRG (AID 2283463)
# Summary of the method: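 ABCB11 transcript levels quantified by TaqMan qRT-PCR against three housekeeping genes after 48 h chemical exposure of HepaRG cultures. Concentrations up to 100 uM in half-log steps, 0.5% DMSO vehicle; both induction and suppression scored.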
# [16] = read-out: ABC Transporter (ABCC2), ABCC2 (gene 1244); assay: LTEA_HepaRG_ABCC2: Life Technologies and Expression Analysis (LTEA) Assay for ABC Transporter (ABCC2) using HepaRG (AID 2283464)
# Summary of the method: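 Differentiated HepaRG cells in serum-free induction medium exposed 48 h to eight half-log concentrations up to 100 uM, 0.5% DMSO, in duplicate. ABCC2 mRNA measured by qRT-PCR (TaqMan, Fluidigm), normalized to ACTB, GAPDH and POLR2A. Fitted in both directions against DMSO.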
# [17] = read-out: Broad substrate specificity ATP-binding cassette transporter ABCG2 (Homo sapiens) (UniProt Q9UNQ0); assay: LTEA_HepaRG_ABCG2: Life Technologies and Expression Analysis (LTEA) Assay for ABC Transporter (ABCG2) using HepaRG (AID 2283465)
# Summary of the method: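 ABCG2 transcript was quantified by TaqMan qRT-PCR against three housekeeping genes in HepaRG cells. Cells were treated in duplicate for 48 h across an 8-point half-log series up to 100 uM, with 0.5% DMSO vehicle. Gain or loss versus DMSO was fit.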
# [18] = read-out: ATP-citrate lyase (ACLY), ACLY (gene 47); assay: LTEA_HepaRG_ACLY: Life Technologies and Expression Analysis (LTEA) Assay for ATP-citrate lyase (ACLY) using HepaRG (AID 2283466)
# Summary of the method: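 ACLY mRNA quantified by qRT-PCR on Fluidigm arrays against three housekeeping genes, after 48 h chemical treatment of HepaRG cells (top concentration 100 uM, half-log steps, 0.5% DMSO vehicle). Up- or down-regulation fitted relative to DMSO.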
# [19] = read-out: Forkhead box O3 (FOXO3), FOXO3 (gene 2309); assay: LTEA_HepaRG_FOXO3: Life Technologies and Expression Analysis (LTEA) Assay for Forkhead box O3 (FOXO3) using HepaRG (AID 2283459)
# Summary of the method: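 FOXO3 transcript measured by qRT-PCR (normalized to ACTB, GAPDH, POLR2A) after 48 h exposure of HepaRG cells in serum-free induction medium. Duplicates, eight half-log concentrations up to 100 uM, 0.5% DMSO; gain or loss fitted against DMSO.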
# Chain of Fatty acid synthase (Homo sapiens) (P49327 whole entry, looked up): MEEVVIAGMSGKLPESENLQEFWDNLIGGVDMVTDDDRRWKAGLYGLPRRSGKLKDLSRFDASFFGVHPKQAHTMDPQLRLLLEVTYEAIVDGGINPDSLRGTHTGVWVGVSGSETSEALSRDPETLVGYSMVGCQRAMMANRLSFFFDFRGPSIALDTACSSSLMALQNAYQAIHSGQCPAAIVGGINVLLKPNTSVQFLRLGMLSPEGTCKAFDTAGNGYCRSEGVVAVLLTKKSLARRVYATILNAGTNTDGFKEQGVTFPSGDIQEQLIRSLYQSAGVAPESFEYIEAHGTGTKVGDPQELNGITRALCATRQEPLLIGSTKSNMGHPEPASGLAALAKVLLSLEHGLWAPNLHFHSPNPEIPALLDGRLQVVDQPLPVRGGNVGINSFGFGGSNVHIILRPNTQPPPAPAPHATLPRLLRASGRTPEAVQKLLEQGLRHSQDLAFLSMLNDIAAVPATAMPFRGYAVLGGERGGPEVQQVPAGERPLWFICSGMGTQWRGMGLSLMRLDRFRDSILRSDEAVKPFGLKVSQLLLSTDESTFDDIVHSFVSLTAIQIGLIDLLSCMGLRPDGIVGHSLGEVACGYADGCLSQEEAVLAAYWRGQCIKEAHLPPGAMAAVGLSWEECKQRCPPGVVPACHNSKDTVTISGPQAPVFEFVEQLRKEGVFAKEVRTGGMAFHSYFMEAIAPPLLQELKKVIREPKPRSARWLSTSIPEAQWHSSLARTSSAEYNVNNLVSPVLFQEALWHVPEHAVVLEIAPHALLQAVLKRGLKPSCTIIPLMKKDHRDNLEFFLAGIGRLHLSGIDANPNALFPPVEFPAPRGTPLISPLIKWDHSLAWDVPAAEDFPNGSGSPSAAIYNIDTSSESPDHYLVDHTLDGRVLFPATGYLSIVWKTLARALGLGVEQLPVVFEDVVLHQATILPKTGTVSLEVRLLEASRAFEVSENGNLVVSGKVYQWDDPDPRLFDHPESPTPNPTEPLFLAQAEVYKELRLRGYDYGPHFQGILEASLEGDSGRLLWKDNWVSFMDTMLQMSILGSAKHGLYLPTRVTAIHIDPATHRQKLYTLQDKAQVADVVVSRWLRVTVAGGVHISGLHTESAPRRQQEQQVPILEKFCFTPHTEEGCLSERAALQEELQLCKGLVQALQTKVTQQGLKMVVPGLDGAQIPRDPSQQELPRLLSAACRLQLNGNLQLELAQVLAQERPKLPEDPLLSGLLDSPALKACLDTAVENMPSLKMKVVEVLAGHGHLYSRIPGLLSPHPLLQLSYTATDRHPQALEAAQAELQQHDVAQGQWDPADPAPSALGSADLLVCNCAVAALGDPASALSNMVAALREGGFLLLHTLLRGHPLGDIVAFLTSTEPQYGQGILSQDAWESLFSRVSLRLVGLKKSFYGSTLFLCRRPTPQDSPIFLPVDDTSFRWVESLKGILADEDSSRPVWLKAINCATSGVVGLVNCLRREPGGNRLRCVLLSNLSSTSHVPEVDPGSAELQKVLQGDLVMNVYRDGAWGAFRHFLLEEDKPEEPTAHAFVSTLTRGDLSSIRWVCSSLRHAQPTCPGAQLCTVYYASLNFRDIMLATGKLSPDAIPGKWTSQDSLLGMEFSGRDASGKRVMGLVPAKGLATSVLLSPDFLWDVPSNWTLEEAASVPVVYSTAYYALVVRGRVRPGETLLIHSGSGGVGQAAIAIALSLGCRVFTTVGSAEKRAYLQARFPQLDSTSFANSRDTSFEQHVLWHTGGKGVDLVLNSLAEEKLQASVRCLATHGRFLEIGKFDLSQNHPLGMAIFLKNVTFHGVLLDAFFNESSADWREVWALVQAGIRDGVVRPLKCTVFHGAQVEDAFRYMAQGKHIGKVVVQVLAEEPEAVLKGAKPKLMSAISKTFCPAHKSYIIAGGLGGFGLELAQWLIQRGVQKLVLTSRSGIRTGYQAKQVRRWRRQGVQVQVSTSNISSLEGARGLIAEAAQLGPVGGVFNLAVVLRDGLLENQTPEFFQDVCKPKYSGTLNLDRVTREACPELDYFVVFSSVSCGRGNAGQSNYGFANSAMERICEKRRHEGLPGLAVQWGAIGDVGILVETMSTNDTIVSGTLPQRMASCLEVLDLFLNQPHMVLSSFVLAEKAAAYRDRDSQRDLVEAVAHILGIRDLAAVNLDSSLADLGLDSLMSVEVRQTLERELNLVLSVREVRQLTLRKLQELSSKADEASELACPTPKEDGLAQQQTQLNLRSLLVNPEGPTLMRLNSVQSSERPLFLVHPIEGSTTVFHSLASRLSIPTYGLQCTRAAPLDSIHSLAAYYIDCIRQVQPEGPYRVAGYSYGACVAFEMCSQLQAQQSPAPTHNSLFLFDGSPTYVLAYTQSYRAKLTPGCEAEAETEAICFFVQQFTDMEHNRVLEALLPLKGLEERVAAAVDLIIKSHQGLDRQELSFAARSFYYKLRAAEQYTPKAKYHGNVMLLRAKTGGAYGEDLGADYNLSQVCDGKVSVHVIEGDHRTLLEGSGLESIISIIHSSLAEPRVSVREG
# Chain of Broad substrate specificity ATP-binding cassette transporter ABCG2 (Homo sapiens) (Q9UNQ0 whole entry, looked up): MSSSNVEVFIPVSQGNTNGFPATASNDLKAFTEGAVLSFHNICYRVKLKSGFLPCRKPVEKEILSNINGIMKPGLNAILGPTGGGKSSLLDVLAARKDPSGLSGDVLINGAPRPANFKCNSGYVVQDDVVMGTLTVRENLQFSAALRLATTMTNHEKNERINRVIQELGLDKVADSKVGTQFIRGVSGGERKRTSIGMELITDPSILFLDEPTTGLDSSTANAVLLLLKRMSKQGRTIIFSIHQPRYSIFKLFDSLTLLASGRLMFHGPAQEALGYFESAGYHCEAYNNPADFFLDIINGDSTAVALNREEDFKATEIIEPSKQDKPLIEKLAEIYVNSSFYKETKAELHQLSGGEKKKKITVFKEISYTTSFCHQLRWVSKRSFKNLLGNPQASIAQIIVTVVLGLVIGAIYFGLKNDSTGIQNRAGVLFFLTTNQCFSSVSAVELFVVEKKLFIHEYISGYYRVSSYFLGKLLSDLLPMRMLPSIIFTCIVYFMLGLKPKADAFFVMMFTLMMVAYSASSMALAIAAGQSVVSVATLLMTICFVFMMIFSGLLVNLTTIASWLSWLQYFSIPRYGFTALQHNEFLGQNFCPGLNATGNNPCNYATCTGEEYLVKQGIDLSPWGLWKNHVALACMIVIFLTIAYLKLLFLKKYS
compound,measurement,setting,value
CN(C)C(=O)Nc1cccc(C(F)(F)F)c1,outcome,[1],inactive
same,outcome,[2],inactive
same,outcome,[3],inactive
same,outcome,[4],inactive
same,outcome,[5],inactive
same,outcome,[6],inactive
same,outcome,[7],inactive
same,AC50,[8],24.7 µM (active)
same,outcome,[9],inactive
same,outcome,[10],inactive
same,AC50,[11],79.2 µM (active)
same,outcome,[12],inactive
same,outcome,[13],inactive
same,outcome,[14],inactive
same,outcome,[15],inactive
same,outcome,[16],inactive
same,outcome,[17],inactive
same,outcome,[18],inactive
CCCCN(CC)c1c([N+](=O)[O-])cc(C(F)(F)F)cc1[N+](=O)[O-],outcome,[1],inactive
same,outcome,[2],inactive
same,outcome,[3],inactive
same,outcome,[4],inactive
same,outcome,[5],inactive
same,outcome,[6],inactive
same,outcome,[7],inactive
same,AC50,[8],35.4 µM (active)
same,outcome,[9],inactive
same,outcome,[10],inactive
same,outcome,[11],inactive
same,outcome,[12],inactive
same,outcome,[13],inactive
same,outcome,[14],inactive
same,outcome,[15],inactive
same,outcome,[16],inactive
same,outcome,[17],inactive
same,outcome,[18],inactive
FC(F)C(F)(F)OCC(Cn1cncn1)c1ccc(Cl)cc1Cl (stereo unspecified),AC50,[1],72.2 µM (active)
same,AC50,[2],81.5 µM (active)
same,AC50,[4],33.6 µM (active)
same,AC50,[5],97.3 µM (active)
same,AC50,[6],49.8 µM (active)
same,AC50,[7],35.6 µM (active)
same,AC50,[8],3.17 µM (active)
same,AC50,[9],78.4 µM (active)
same,AC50,[10],75.3 µM (active)
same,AC50,[11],74.2 µM (active)
same,outcome,[12],inactive
same,outcome,[13],inactive
same,AC50,[14],21.1 µM (active)
same,AC50,[15],36.6 µM (active)
same,AC50,[16],75.9 µM (active)
same,AC50,[17],15 µM (active)
same,AC50,[18],12.2 µM (active)
CCCSP(=O)(OCC)Oc1ccc(Br)cc1Cl (stereo unspecified),outcome,[1],inactive
same,outcome,[2],inactive
same,outcome,[3],inactive
same,outcome,[4],inactive
same,outcome,[5],inactive
same,outcome,[6],inactive
same,outcome,[7],inactive
same,AC50,[8],29.4 µM (active)
same,outcome,[9],inactive
same,outcome,[10],inactive
same,outcome,[11],inactive
same,outcome,[12],inactive
same,outcome,[14],inactive
same,outcome,[15],inactive
same,outcome,[16],inactive
same,outcome,[17],inactive
same,outcome,[18],inactive
CCOP(=O)(SC(C)CC)N1CCSC1=O (stereo unspecified),outcome,[1],inactive
same,outcome,[2],inactive
same,outcome,[4],inactive
same,outcome,[5],inactive
same,outcome,[6],inactive
same,outcome,[7],inactive
same,outcome,[8],inactive
same,outcome,[9],inactive
same,outcome,[10],inactive
same,outcome,[11],inactive
same,outcome,[12],inactive
same,outcome,[13],inactive
same,outcome,[14],inactive
same,outcome,[15],inactive
same,AC50,[16],27.1 µM (active)
same,outcome,[17],inactive
same,outcome,[18],inactive
CC(C)N(C(=O)SCC(Cl)=C(Cl)Cl)C(C)C,outcome,[1],inactive
same,outcome,[2],inactive
same,outcome,[3],inactive
same,outcome,[4],inactive
same,outcome,[5],inactive
same,outcome,[6],inactive
same,outcome,[7],inactive
same,AC50,[8],67.5 µM (active)
same,outcome,[9],inactive
same,outcome,[10],inactive
same,outcome,[11],inactive
same,outcome,[12],inactive
same,outcome,[14],inactive
same,outcome,[15],inactive
same,outcome,[16],inactive
same,outcome,[17],inactive
same,outcome,[18],inactive
CC(Oc1cccc(Cl)c1)C(=O)O (stereo unspecified),outcome,[1],inactive
same,outcome,[2],inactive
same,outcome,[4],inactive
same,outcome,[5],inactive
same,outcome,[6],inactive
same,outcome,[7],inactive
same,outcome,[8],inactive
same,outcome,[9],inactive
same,outcome,[10],inactive
same,outcome,[11],inactive
same,outcome,[19],inactive
same,outcome,[12],inactive
same,outcome,[14],inactive
same,outcome,[15],inactive
same,AC50,[16],20.2 µM (active)
same,AC50,[17],5.79 µM (active)
same,outcome,[18],inactive
